From PubChem BioAssay AID651768 (National Center for Advancing Translational Sciences (NCATS), 2012)
Hit rate of the full screen: of about 360,000 compounds, about 1,700 (0.47%) were called active. Not shown: some 2% with an inconclusive outcome. Shown is part of a subset that was picked to be rich in actives. Entries that show only a call come without a potency. Values without a mark were called inactive. Calls come from the whole dose curve; as a rule, active = well fitted inhibition curve with a large enough effect; inconclusive = small, poorly fitted or top-dose-only effect; inactive = no such curve, though single readings can be large or run the other way.
Note: nearly all actives have a fitted effect of over 55% in size.
Potency is the fitted concentration of half-maximal effect.

Each molecule was assayed against Bifunctional 3'-5' exonuclease/ATP-dependent helicase WRN (Homo sapiens) (UniProt Q14191) (assay: qHTS for Inhibitors of WRN Helicase). Settings: WRN helicase unwinding, fluorescent forked duplex, kinetic; series mostly up to 114 µM.
Chain of Bifunctional 3'-5' exonuclease/ATP-dependent helicase WRN (Homo sapiens) (Q14191 whole entry, looked up): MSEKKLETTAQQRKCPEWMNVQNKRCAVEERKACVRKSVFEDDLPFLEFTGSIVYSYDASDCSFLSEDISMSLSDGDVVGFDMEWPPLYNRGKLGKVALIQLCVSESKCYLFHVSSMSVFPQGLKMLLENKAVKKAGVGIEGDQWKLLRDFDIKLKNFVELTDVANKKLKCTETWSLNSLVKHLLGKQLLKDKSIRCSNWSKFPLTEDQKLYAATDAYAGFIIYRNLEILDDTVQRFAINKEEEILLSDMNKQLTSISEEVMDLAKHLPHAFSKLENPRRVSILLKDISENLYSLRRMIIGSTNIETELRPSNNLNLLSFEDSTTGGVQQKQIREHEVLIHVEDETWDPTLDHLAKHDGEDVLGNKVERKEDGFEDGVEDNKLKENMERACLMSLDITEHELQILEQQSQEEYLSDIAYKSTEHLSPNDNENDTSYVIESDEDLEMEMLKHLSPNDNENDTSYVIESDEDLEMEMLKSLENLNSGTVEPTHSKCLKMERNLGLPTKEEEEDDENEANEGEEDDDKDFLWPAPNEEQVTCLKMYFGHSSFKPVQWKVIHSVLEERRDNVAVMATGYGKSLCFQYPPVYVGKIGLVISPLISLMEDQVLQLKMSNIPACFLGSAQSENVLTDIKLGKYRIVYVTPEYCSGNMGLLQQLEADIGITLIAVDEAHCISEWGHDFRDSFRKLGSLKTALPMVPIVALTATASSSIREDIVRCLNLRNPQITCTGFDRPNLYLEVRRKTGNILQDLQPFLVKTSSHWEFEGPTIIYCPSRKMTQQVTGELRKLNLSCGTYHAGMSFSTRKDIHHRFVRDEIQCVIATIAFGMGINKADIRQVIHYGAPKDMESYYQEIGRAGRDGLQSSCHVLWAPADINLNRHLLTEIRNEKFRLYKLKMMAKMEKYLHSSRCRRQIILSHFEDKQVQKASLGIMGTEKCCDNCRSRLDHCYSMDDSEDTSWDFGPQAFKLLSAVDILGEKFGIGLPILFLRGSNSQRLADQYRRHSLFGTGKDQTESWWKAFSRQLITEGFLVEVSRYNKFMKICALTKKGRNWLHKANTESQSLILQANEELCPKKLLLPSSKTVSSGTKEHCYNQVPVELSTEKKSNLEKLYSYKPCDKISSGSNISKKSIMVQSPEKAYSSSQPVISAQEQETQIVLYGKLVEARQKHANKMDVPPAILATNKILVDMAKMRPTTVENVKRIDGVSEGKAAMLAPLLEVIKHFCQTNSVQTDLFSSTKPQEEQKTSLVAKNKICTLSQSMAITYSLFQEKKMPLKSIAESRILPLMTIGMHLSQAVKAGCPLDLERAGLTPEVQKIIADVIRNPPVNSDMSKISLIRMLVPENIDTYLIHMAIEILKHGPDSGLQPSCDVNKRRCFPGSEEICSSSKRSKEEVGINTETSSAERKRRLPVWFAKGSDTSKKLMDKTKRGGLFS
Method in brief: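 Primary qHTS, 1536-well format. 20 nM WRN + compound, 15 min RT; start with 100 nM forked fluorophore/quencher duplex, 2 mM ATP (final); kinetic read ex 525/em 598 nm.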
In the case of `Cc1ccc(NC(=O)Cn2sc3ccccc3c2=O)cc1`, the Potency was “inactive”. For `CC(C(=O)Nc1ccc(O)c(C(=O)O)c1)N1C(=O)/C(=C/c2cccs2)SC1=S` (stereo not given), the activity change, negative = inhibition was -16.7% [at 11.6 µM]. With `COc1ccc(C(C)=O)cc1COC(=O)Cn1cnc2ccccc2c1=O` the Potency was “inactive”. With `CCc1nnc(NC(=O)c2ccco2)s1` the Potency was “inactive”. For `Cc1ccc(Cc2cnc(N)s2)o1`, the Potency was 44.7 µM (active). With `O=C(CSc1nnc(-c2ccncc2)o1)NCc1ccc(Cl)cc1` the Potency was “inactive”. `CCOC(=O)COc1cc(OCC(=O)OCC)c2c(=O)cc(-c3ccccc3)oc2c1` was tested, and the Potency was “inactive”. In the case of `COc1ccc(OC(C)C(=O)Nc2cccnc2)cc1` (stereo not given), the Potency was “inactive”. In the case of `CC[C@]12c3[nH]c4ccc(OC)cc4c3CCN1C(=O)C(CC(=O)NCCN1CCOCC1)C[C@@H]2C(=O)N1CCN(C(=O)C2CC2)CC1` (stereo not given in full), the Potency was “inactive”. `C[C@@H]1CN([C@H](C)CO)C(=O)CCCn2cc(nn2)CO[C@H]1CN(C)S(=O)(=O)c1ccc(Oc2ccccc2)nc1` was tested, and the Potency was “inactive”. For `O=C(CN1C(=O)c2cccc3cccc1c23)Nc1ccccc1`, the activity change, negative = inhibition was -0.0297% [at 11.6 µM]. `O=C(c1cccnc1)N(Cc1ccccc1)C(=O)c1cccnc1` was tested, and the Potency was “inactive”. With `CCc1ccc2nc3sc(C(=O)Nc4nnc(CC)s4)c(N)c3cc2c1` the Potency was 22.4 µM (active). For `COC(=O)c1ccc(COc2ccc(/C=C/C(=O)c3ccc(OC)c(CSCC(=O)O)c3)cc2OC)cc1`, the Potency was 44.7 µM (active). `COc1cccc(NCCC(=O)c2cccc([N+](=O)[O-])c2)c1` was tested, and the Potency was “inactive”. For `N#Cc1c(C(F)(F)F)cc(-c2cccs2)nc1N1CCCCC1`, the Potency was “inactive”. For `O=C(CSC(=S)N1CCCCC1)c1c(F)cccc1F`, the Potency was “inactive”. For `CCc1ccc(CN(C)C(=O)CCc2nnc(-c3ccc(-c4ccccc4)cc3)o2)nc1`, the Potency was “inactive”. In the case of `COC(=O)C[C@H]1C=C[C@H](NC(=O)c2ccc(F)cc2)[C@@H](CO)O1`, the Potency was “inactive”. In the case of `O=C(c1cc2cc(Br)cc(Br)c2oc1=O)N1CCOCC1`, the Potency was “inactive”. For `COc1ccc(Br)c(Cn2c(C)c(C(=O)NCc3cccs3)sc2=O)c1`, the Potency was “inactive”. In the case of `CCCCN(C=O)c1c(CC)nc2c(OCc3ccccc3C(=O)OC)cccn12`, the Potency was “inactive”. With `Cn1ccc(=Nc2ccc(NC(=O)c3ccc(N=c4ccn(C)c5ccc([N+](=O)[O-])cc45)cc3)cc2)cc1` the Potency was 39.8 µM (active). In the case of `O=S(=O)(NC1CC1)c1ccc(Cl)cc1`, the Potency was “inactive”. With `O=C(COC(=O)c1cnccn1)Nc1ccc(Cl)cc1C(F)(F)F` the Potency was “inactive”. In the case of `O=C1Nc2ccc(Br)cc2/C1=N/N=C/C1=C(N2CCOCC2)C(=C\c2ccccc2)/CC1`, the Potency was “inactive”. With `O=C(NCc1ccncc1)C(=O)NCC1OCCN1S(=O)(=O)c1ccc(Br)cc1` (stereo not given) the Potency was “inactive”. In the case of `Cc1c(NC(=O)COC(=O)/C=C/c2cccc(F)c2)c(=O)n(-c2ccccc2)n1C`, the Potency was “inactive”. For `C=C(C)C(=O)Nc1cccc(C2=NOC3(C2)C[C@H](C(N)=O)N(C(=O)C(c2ccccc2)c2ccccc2)C3)c1` (stereo not given in full), the Potency was 50.1 µM (active). With `Cc1c(CC(=O)N2CCN(C(=O)C3COc4ccccc4O3)CC2)c(=O)oc2c(O)c(O)ccc12` (stereo not given) the Potency was 10 µM (active). With `C=C1C(=O)OC2C1CCC(C)=CCCC1(C)OC21` (stereo not given) the Potency was “inactive”. In the case of `Cc1cccc(CN2CCN(C3CN(Cc4cn(Cc5cc(C)cc(C)c5)nn4)S(=O)(=O)C3)CC2)c1` (stereo not given), the Potency was “inactive”. With `O=C(Cc1ccc([N+](=O)[O-])cc1)N/N=C/c1ccco1` the Potency was “inactive”. In the case of `Cc1ccc(S(=O)(=O)N2CCC(=O)N([C@H](COCc3ccccc3)Cc3ccccc3)CC2)cc1`, the Potency was “inactive”. With `CS(=O)(=O)N1CCCCC1c1cc(C(=O)NCc2ccccc2)no1` (stereo not given) the Potency was “inactive”. `CN(CC1CCCO1)S(=O)(=O)c1ccc(C(=O)Nc2ccc([N+](=O)[O-])cc2)cc1` (stereo not given) was tested, and the Potency was “inactive”. In the case of `Cc1cc(C)n(CC(O)COc2ccc(C(C)(C)C)cc2)n1` (stereo not given), the activity change, negative = inhibition was 2.02% [at 11.6 µM]. With `Cn1cnnc1SCC(=O)Nc1ccc(N2CCOCC2)cc1` the Potency was “inactive”. For `O=C(NNc1c2ccccc2nc2ccccc12)c1cc2ccccc2cc1O`, the activity change, negative = inhibition was -16.5% [at 57.1 µM]. For `CCN(CC)CCOc1ccc2c(c1)C(=NNC(=O)c1ccccn1)c1cc(OCCN(CC)CC)ccc1-2`, the Potency was 35.5 µM (active). In the case of `Cc1ccccc1-n1nc(C)c2c1N=C1C(Cl)=CC(Cl)=CN1C2c1ccc(C(=O)O)cc1` (stereo not given), the Potency was “inactive”. `C#CCOCCOCCOCCNc1nc(N2CCN(C(=O)[C@H](CCC(=O)O)n3cc(C(N)CO)nn3)CC2)nc(N2CCN(C(=O)[C@H](Cc3ccc(O)cc3)n3cc(C(N)[C@H](C)CC)nn3)CC2)n1` (stereo not given in full) was tested, and the Potency was “inactive”. `Cc1ccnc(SC2CC(=O)N(c3ccccc3)C2=O)n1` (stereo not given) was tested, and the Potency was “inactive”. For `CC1=C/C(=N\OS(=O)(=O)c2ccccc2)C=CC1=O`, the Potency was 31.6 µM (active). For `COc1cccc(CNC(=O)[C@@H]2CCCN2C(=O)[C@@H]2CCCN2C(=O)c2ccccc2)c1`, the Potency was “inactive”. For `CN(C(=O)COC(=O)c1cc(-c2ccco2)nc2ccccc12)C1CCS(=O)(=O)C1` (stereo not given), the Potency was 31.6 µM (active). With `N#C/C(=C\C1=C(N2CCOCC2)C(=C\c2ccccc2)/CC1)C(=O)Nc1ccccc1F` the Potency was 15 µM (active). For `COc1ccc(NC(=O)c2cc(-c3cc(OC)c(OC)c(OC)c3)nc3ccccc23)c(OC)c1`, the Potency was “inactive”. `NC(=O)c1c(NC(=O)CSc2nnc(-c3ccco3)n2N)sc2c1CCCC2` was tested, and the Potency was 50.1 µM (active). For `COc1ccccc1Cc1c(-c2ccc(Cl)cc2)nc2c3ccccc3ccn12`, the Potency was “inactive”. In the case of `CCN1CCC2(CC1)N=C(c1ccc(F)cc1)C(=S)N2C(=O)c1ccc(C)cc1`, the Potency was “inactive”. `CCC1OC(C2CC2)CC2=C1C(=O)OC(C)(C)O2` (stereo not given) was tested, and the Potency was “inactive”. For `CCCCn1c(SCc2ncc(-c3ccccc3)o2)nc2cc(S(N)(=O)=O)ccc21`, the Potency was “inactive”. For `CN1CCN(C(=O)c2ccc(-c3cc4nc(NCc5cccnc5)n(C)c(=O)c4s3)cc2)CC1`, the Potency was “inactive”. `COc1cc(O)c2c(=O)c3c(O)c(O)ccc3oc2c1OC` was tested, and the Potency was “inactive”. For `NC(=O)CSC1=Nc2ccccc2C2=NC(CCC(=O)NCc3ccc(F)cc3)C(=O)N12` (stereo not given), the Potency was “inactive”. With `CC1=NN(c2ccc(Cl)c(C(=O)O)c2)C(=O)/C1=C/c1ccc(-c2ccccc2[N+](=O)[O-])o1` the Potency was 44.7 µM (active). `Cc1nnc(SCC(=O)Nc2ncc3c(n2)CC(C)(C)CC3=O)s1` was tested, and the Potency was “inactive”. In the case of `CC(NC(=O)C(=O)NN=C1CCC(C(C)(C)C)CC1)c1ccccc1` (stereo not given), the Potency was “inactive”. `CCOC(=O)c1cc(-c2ccc(F)cc2)n(CC(=O)NCc2ccccn2)c1C` was tested, and the Potency was “inactive”.
